Calls of active or inactive are those of the source. The calls were made as follows: active = hit-call score of the fitted dose curve at least 0.9, where 1 is the maximum; inactive = score below 0.9.
Tests used:
[1] = target: Paired box protein Pax-6 (Homo sapiens) (UniProt P26367); assay: ATG_Pax6_CIS: Attagene CIS-FACTORIAL HepG2 Assay for human Paired Box 6 (PAX6) (AID 2282956); settings: HepG2 CIS-FACTORIAL PAX6 reporter transcription, RNA readout; actives raise or lower the signal
Procedure, shortened: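 Read-out is reporter transcript level, measured by RT-PCR with fluorescent primer extension and capillary electrophoresis after 24 h dosing of transfected HepG2 cells. Activity in either direction fitted relative to DMSO control.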

[2] = ATG_PXRE_CIS: Attagene CIS-FACTORIAL HepG2 Assay for human Pregnane X Receptor Element (PXRE) (AID 2282957); settings: HepG2 Attagene CIS-FACTORIAL PXRE reporter, mRNA; actives raise or lower the signal
Procedure, shortened: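 Fluorescent capillary electrophoresis of amplified reporter cDNA gave the signal, collected 24 h after dosing HepG2 cells that held transfected cis-element reporter constructs.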

[3] = ATG_PPRE_CIS: Attagene CIS-FACTORIAL HepG2 Assay for human Peroxisome Proliferator-activated Response Element (PPRE) (AID 2282958); settings: HepG2 PPRE cis-element reporter, Attagene transcription factor profiling; actives raise or lower the signal
Procedure, shortened: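 HepG2 cells are transiently transfected with multiplexed cis-promoter reporter units to report endogenous PPAR activity. After 24 h dosing, reporter mRNA is read by RT-PCR and capillary electrophoresis. Fitting is bidirectional against DMSO.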

[4] = ATG_Sox_CIS: Attagene CIS-FACTORIAL HepG2 Assay for human SRY-box transcription factor (SOX) (AID 2282960); settings: HepG2 Attagene cis-factorial SOX reporter, mRNA; actives raise or lower the signal
Procedure, shortened: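 HepG2 cells transiently transfected with multiple cis-regulated reporter units, then dosed for 24 h. Reporter mRNA quantified by RT-PCR, fluorescent labelling, HpaI digestion and capillary electrophoresis; bidirectional fit versus DMSO.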

[5] = target: Transcription factor Sp1 (Homo sapiens) (UniProt P08047); assay: ATG_Sp1_CIS: Attagene CIS-FACTORIAL HepG2 Assay for human Specificity Protein 1 (Sp1) (AID 2282961); settings: HepG2 Sp1 cis-reporter transcription, actives raise or lower the signal
Transcription factor Sp1 (Homo sapiens), sequence (P08047 whole entry, looked up): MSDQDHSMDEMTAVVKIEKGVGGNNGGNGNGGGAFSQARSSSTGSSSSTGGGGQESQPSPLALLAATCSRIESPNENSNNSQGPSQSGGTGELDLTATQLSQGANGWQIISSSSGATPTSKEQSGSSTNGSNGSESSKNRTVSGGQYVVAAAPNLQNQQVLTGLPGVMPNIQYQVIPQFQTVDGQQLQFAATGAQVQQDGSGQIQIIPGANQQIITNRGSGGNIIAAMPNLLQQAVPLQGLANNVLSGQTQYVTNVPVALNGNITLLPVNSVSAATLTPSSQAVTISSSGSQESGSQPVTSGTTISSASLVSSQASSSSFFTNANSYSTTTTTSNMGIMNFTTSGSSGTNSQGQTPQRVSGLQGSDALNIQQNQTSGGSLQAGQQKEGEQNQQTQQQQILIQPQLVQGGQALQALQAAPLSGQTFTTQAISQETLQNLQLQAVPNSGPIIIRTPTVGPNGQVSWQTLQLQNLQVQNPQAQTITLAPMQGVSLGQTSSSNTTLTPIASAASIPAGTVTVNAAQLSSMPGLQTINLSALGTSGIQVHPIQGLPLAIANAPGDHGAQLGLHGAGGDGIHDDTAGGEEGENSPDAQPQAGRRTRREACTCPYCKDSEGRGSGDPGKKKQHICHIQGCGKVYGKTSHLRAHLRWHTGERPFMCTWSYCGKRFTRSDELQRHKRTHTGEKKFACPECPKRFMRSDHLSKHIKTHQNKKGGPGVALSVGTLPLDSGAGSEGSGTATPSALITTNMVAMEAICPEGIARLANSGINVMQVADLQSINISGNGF
Procedure, shortened: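 HepG2 cells transiently transfected with multiplexed cis-regulated reporter constructs, chemical exposure 24 h. Reporter mRNA quantified by RT-PCR with capillary electrophoresis; bidirectional fit relative to DMSO.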

[6] = ATG_SREBP_CIS: Attagene CIS-FACTORIAL HepG2 Assay for human Sterol Regulatory Element Binding (SREBP) (AID 2282962); settings: HepG2 Attagene cis-factorial SREBP reporter, mRNA; actives raise or lower the signal
Procedure, shortened: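 Endogenous SREBP activity read as cis-element-driven reporter transcript in transiently transfected HepG2, 24 h post-dosing; quantified via RT-PCR plus capillary electrophoresis of fluorescent fragments. Gain or loss of signal fitted relative to DMSO baseline.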

[7] = target: Signal transducer and activator of transcription 3 (Homo sapiens) (UniProt P40763); assay: ATG_STAT3_CIS: Attagene CIS-FACTORIAL HepG2 Assay for human Signal Transducer and Activator of Transcription 3 (STAT3) (AID 2282963); settings: HepG2, Attagene cis-factorial STAT3 reporter transcription; actives raise or lower the signal
Signal transducer and activator of transcription 3 (Homo sapiens), sequence (P40763 whole entry, looked up): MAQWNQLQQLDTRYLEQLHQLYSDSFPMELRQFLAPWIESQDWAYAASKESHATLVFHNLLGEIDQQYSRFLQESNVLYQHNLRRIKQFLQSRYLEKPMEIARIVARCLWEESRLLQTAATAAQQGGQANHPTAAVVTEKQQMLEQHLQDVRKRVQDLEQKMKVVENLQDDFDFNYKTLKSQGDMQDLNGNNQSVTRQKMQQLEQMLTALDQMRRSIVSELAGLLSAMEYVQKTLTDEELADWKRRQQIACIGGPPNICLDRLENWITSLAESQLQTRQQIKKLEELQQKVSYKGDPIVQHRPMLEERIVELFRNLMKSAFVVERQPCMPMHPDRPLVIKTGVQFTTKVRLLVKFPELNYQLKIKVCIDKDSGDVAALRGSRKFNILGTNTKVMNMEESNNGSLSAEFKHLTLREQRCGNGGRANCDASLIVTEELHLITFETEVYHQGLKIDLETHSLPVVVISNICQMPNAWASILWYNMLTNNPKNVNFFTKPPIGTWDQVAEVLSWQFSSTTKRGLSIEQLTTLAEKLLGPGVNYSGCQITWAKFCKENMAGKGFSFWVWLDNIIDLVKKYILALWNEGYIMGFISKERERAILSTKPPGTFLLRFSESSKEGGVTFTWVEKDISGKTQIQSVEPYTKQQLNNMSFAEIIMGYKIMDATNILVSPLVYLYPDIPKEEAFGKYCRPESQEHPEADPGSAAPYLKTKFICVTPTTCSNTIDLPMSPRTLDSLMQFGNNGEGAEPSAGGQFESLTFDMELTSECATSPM
Procedure, shortened: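 Readout is reporter transcript quantified by RT-PCR and capillary electrophoresis, with 6-FAM primer extension and HpaI digestion. Total RNA is taken 24 h after dosing transiently transfected HepG2 carrying cis-regulated reporter units. Bidirectional fit against DMSO.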

[8] = ATG_TA_CIS: Attagene CIS-FACTORIAL HepG2 Assay for human TA Basal Promoter (AID 2282964); settings: HepG2 Attagene CIS-factorial TA basal promoter reporter; actives raise or lower the signal
Procedure, shortened: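 HepG2 cells transiently transfected with multiple reporter units under cis promoter elements, reporting endogenous transcription factor activity; this endpoint tracks the TA basal promoter as background control. Reporter mRNA after 24 h dosing measured by RT-PCR/capillary electrophoresis; bidirectional fits versus DMSO.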

[9] = ATG_TCF_b_cat_CIS: Attagene CIS-FACTORIAL HepG2 Assay for human T-Cell-Factor with beta-catenin (TCF/b-cat) (AID 2282965); settings: HepG2 TCF/beta-catenin cis-reporter transcription, actives raise or lower the signal
Procedure, shortened: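 Measured: reporter mRNA in HepG2 transiently transfected with cis-promoter reporter units, 24 h after chemical addition. Fitting was bidirectional, DMSO as negative control.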

[10] = ATG_RORE_CIS: Attagene CIS-FACTORIAL HepG2 Assay for human RAR-related Orphan Receptor Element (RORE) (AID 2282959); settings: HepG2 Attagene cis-factorial RORE reporter, mRNA; actives raise or lower the signal
Procedure, shortened: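 HepG2 cells carrying transiently transfected cis-regulated reporter units; RORE-driven reporter mRNA quantified 24 h post-dosing by RT-PCR, 6-FAM primer extension, HpaI digestion and capillary electrophoresis. Bidirectional fit versus DMSO.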

Measured: AC50

Paired box protein Pax-6 (Homo sapiens), sequence (P26367 whole entry, looked up): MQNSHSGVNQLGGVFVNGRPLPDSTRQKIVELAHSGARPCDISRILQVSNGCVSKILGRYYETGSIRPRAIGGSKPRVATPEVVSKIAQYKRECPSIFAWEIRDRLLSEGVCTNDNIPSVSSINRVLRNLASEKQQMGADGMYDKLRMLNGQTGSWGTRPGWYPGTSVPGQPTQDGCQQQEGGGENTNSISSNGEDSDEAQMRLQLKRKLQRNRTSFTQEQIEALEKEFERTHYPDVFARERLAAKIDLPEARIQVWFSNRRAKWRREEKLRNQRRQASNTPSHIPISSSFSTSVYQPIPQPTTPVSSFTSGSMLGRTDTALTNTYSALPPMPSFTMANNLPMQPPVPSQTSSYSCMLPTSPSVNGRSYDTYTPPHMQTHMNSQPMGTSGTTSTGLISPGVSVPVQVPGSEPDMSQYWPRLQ

C=C1CC[C@H](O)C/C1=C/C=C1\CCC[C@]2(C)[C@@H]([C@H](C)/C=C/[C@H](C)C(C)C)CC[C@@H]12
active: [2] 3.32 µM
not listed: [10]
inactive: all other assays above

CCCC(C)C(O)CC (stereo unspecified)
not listed: [3]
inactive: all other assays above

CCCCCC(=O)CC
active: [2] 33.4 µM
not listed: [4] | [5] | [8]
inactive: all other assays above

CCC1(C)NC(=O)NC1=O (stereo unspecified)
not listed: [5] | [8] | [10]
inactive: all other assays above

COc1cc(Cl)c(OC)cc1N
active: [2] 62.4 µM
not listed: [10]
inactive: all other assays above

NCC1CCCC(CN)C1 (stereo unspecified)
not listed: [10]
inactive: all other assays above

O=C(Nc1ccc2c(O)c(N=Nc3ccc(N=Nc4ccc(S(=O)(=O)O)cc4)cc3)c(S(=O)(=O)O)cc2c1)c1ccccc1
not listed: [3]
inactive: all other assays above

COC(C)(C)CCO
not listed: [4] | [5] | [9]
inactive: all other assays above

CC(C)c1ccccc1O
active: [2] 81.1 µM
not listed: [3] | [9]
inactive: all other assays above

C=CCCC(=O)/C=C/C1C(C)=CCCC1(C)C (stereo unspecified)
active: [2] 1.18 µM | [6] 100 µM
not listed: [10]
inactive: all other assays above

CSCCC=O
active: [2] 10.9 µM
not listed: [4]
inactive: all other assays above

CC(=O)O[C@H]1C[C@@H]2CC[C@@]1(C)C2(C)C
not listed: [3] | [9]
inactive: all other assays above

COS(=O)(=O)O
not listed: [3]
inactive: all other assays above

CCCCOCC
not listed: [4] | [5] | [8]
inactive: all other assays above

COCCc1ccc(OCC(O)CNC(C)C)cc1 (stereo unspecified)
active: [2] 55 µM
not listed: [5] | [10]
inactive: all other assays above

CN(C)c1cccc(O)c1
active: [2] 6.77 µM
not listed: [10]
inactive: all other assays above

Brc1ccc(Br)c(Br)c1
not listed: [3]
inactive: all other assays above

CC(=O)c1ccccn1
not listed: [4]
inactive: all other assays above

C=C(C)[C@@H]1CC=C(C)C(=O)C1
active: [2] 25.5 µM
not listed: [3] | [9]
inactive: all other assays above

CC1=CC[C@@]23C[C@@H]1C(C)(C)[C@@H]2CC[C@H]3C
active: [2] 5.2 µM
not listed: [3]
inactive: all other assays above

C=Cc1ccncc1
inactive: [7] | [8]
active: [1] 33.1 µM | [2] 33.1 µM | [3] 13.5 µM | [10] 10.2 µM | [5] 27.1 µM | [6] 17.1 µM | [9] 57 µM

CCCC(=O)OCCc1ccccc1
not listed: [4]
inactive: all other assays above

CC1(C)C2=CCCC(C)(C)[C@]23CC[C@H]1C3
active: [2] 1.49 µM | [6] 53.2 µM
not listed: [5] | [10]
inactive: all other assays above

CCCCCCCC/C=C\CCCCCCCC(=O)OCC
not listed: [10]
inactive: all other assays above

Cc1ccc(-c2ccccc2)cc1
active: [2] 27.3 µM
not listed: [4]
inactive: all other assays above

Cc1ccc(S(=O)(=O)Oc2ccc(N=Nc3ccc(-c4ccc(N=Nc5c(O)ccc6cc(S(=O)(=O)O)cc(S(=O)(=O)O)c56)c(C)c4)cc3C)cc2)cc1
active: [2] 4.91 µM
not listed: [10]
inactive: all other assays above

Source: PubChem BioAssay (EPA / NIEHS)
